PubChem BioAssay (NCATS)
Inconclusive results are not listed. Unmarked numbers belong to inactive results. Activity calls are given as the source filed them. Calls come from the whole dose curve; as a rule, active = well fitted inhibition curve with a large enough effect; inconclusive = small, poorly fitted or top-dose-only effect; inactive = flat fitted curve, though single readings scatter. Where a SMILES comes first, the peptide text is derived from it. [ ]: non-standard residue; d: D form. ξ: configuration not given here. ξPhe(βξ-Me) = CC(c1ccccc1)C(N)C(=O)O; GABA = NCCCC(=O)O

Assay: Primary qHTS for inhibitors of nuclear receptor binding SET domain protein 2 (NSD2) in an isogenic RCH-ACV NSD2 p.E1099K mutant (9B) (AID 1645876); note: nearly all actives have a fitted effect of over 70% in size
Settings: RCH-ACV (leukaemia line) NSD2 E1099K (9B) viability, CellTiter-Glo, 72 h; series mostly up to 44.9 µM; activity change, negative = viability loss: at the top concentration
% is set by controls: 0 for no effect and ±100 for the full control effect.

| Compound | activity change, negative = viability loss | outcome |
| --- | --- | --- |
| CC1(C)O[C@@]2(C)CC[C@@H]1C[C@@H]2OC1OC(CO)C(O)C(O)C1O (some centres undefined) | -0.566% |  |
| CC(=C/C(=O)O)/C=C/[C@]1(O)[C@@]2(C)CO[C@]1(C)C[C@H](O[C@@H]1O[C@H](CO)[C@@H](O)[C@H](O)[C@H]1O)C2 |  | inactive [at 17.3 µM] |
| O=C(O)c1cc(O)c2cccc(O)c2c1O[C@@H]1O[C@H](CO)[C@@H](O)[C@H](O)[C@H]1O | -17.9% |  |
| COC(=O)C1=CO[C@@H](O[C@@H]2O[C@H](COC(=O)/C=C/c3cc(OC)c(O)c(OC)c3)[C@@H](O)[C@H](O)[C@H]2O)[C@@H]2C(CO)=CC[C@H]12 | 0.189% [at 17.3 µM] |  |
| CCCC1=CC2=C(CO1)C(=O)C(C)(OC(=O)c1c(C)cc(OC)cc1O)C(O)C2 (centres undefined) | -12.4% [at 17.3 µM] |  |
| CC1CCC2C(C(=O)O)=CC3CC(C)(C)CC132 (centres undefined) | -9.79% |  |
| O=c1c2ccccc2nc2n1CCC2O (centres undefined) | -4.8% [at 91.9 µM] |  |
| CC1(CCC(=O)O)C(=O)C=CC23CC4CC(OC4(C)C2O)C13 (centres undefined) | -12.1% |  |
| C=C(C)C(C)C1OC23CC4(CO2)C(CCC2C5(C)CCC(OC6OCC(O)C(OC7OC(CO)C(O)C(OC8OCC(O)C(O)C8O)C7O)C6OC6OC(CO)C(O)C6O)C(C)(C)C5CCC24C)C3C(C)(O)C1OC(C)=O (centres undefined) | -26.7% [at 9.23 µM] |  |
| Clc1ccc2c(c1)C1=NCCN1c1c(-c3noc(C4CC4)n3)ncn1-2 | -18.1% |  |
| C/C(=C\CCC(C(=O)O)C1CCC2(C)C3=C(CCC12C)C1(C)CCC(=O)C(C)(C)C1CC3)C(=O)O (centres undefined) | -19.2% [at 17.3 µM] |  |
| COC(=O)C1=CO[C@@H](O[C@@H]2O[C@H](CO)[C@@H](O)[C@H](O)[C@H]2O)[C@@H]2[C@@H](C(=O)OC)[C@@H](O)C(O)[C@H]12 (some centres undefined) | -14% [at 17.3 µM] |  |
| C[C@@H]1CC[C@]2(C(=O)O[C@@H]3O[C@H](CO)[C@@H](O)[C@H](O)[C@H]3O)CC[C@]3(C)C(=CCC4[C@@]5(C)C[C@@H](O)[C@H](O)C(C)(C)C5CC[C@]43C)C2[C@]1(C)O (some centres undefined) | 4.62% [at 17.3 µM] |  |
| C=C1C[C@]23C[C@H]1CC[C@H]2[C@@]12C=C[C@H](O)[C@@](C)(C(=O)O1)[C@H]2[C@@H]3C(=O)O | -9.86% |  |
| CC(C)CC1NC(=O)C(C(C)c2ccccc2)NC(=O)C(C(C)C)NC(=O)C(C)NC(=O)CCCNC(=O)C(Cc2c[nH]c3ccccc23)NC(=O)C(C)NC1=O (stereo not drawn) (cyclo([GABA]AV[ξPhe(βξ-Me)]LAW); configuration not given here) |  | inactive [at 17.3 µM] |
| COc1cc(-c2cccc(O)c2)cc2c1OCO2 | -13% |  |
| CC1CCCC2OC2C(=O)c2c(O)cc(O)cc2CC(=O)O1 (centres undefined) | -20.5% |  |
| Cc1ccc(Sc2cncc3sc(C(N)=O)cc23)cc1 | -26.5% |  |
| O=C(c1ccc(NS(=O)(=O)c2cccc3cccnc23)cc1)N1CCN(CC2CC2)CC1 | -11.1% |  |
| O=C(OCC12OC1C=CC(OC(=O)c1ccccc1)C2O)c1ccccc1 (centres undefined) | -29.9% |  |

| Compound | activity change, negative = viability loss | outcome |
| --- | --- | --- |
| C/C=C/C=C/C=C/C(=O)O[C@@H]1[C@@H](OC)C2=C(C(=O)N(C(C)C(=O)O)C2)[C@@]2(C)CCCC(C)(C)[C@H]12 (some centres undefined) | 2.77% [at 17.3 µM] |  |
| C=C1[C@H]2[C@H](O[C@@H]3O[C@H](COC(=O)/C=C/c4cc(OC)c(O)c(OC)c4)[C@@H](O)[C@H](O)[C@H]3O)OC=C(C(=O)O)[C@H]2C[C@@H]1O | -0.778% [at 17.3 µM] |  |
| COc1c(C(CC(C)C)OC(C)=O)ccc(Oc2c(O)cc(C)cc2/C=C/C(C)=O)c1C(=O)O (centres undefined) | -19.3% [at 17.3 µM] |  |
| C[C@@H]1O[C@@H](O[C@H]2[C@H](OC(=O)C34CCC5(C)C(=CCC6C7(C)CC(O)C(O[C@@H]8O[C@H](C(=O)O)[C@@H](O)[C@H](O)[C@H]8O)C(C)(C(=O)O)C7CCC65C)C3CC(C)(C)CC4O)O[C@H](C)[C@@H](O)[C@@H]2O)[C@H](O)[C@@H](O[C@@H]2OC[C@](O)(CO)[C@H]2O[C@@H]2O[C@H](CO)[C@@H](O)[C@H](O)[C@H]2O)[C@H]1O (some centres undefined) | -24% [at 9.23 µM] |  |
| COC1CC(=O)CCC(C)OC(=O)CC1O (centres undefined) | -6.01% |  |
| C=CC1(C)CC(OC(=O)C(=C)C(O)COC(C)=O)C(C(=C)C(=O)OC)C(O)C1C(=C)CO (centres undefined) | -13.4% [at 17.3 µM] |  |
| O=C1[C@H](O[C@@H]2O[C@H](CO)[C@@H](O)[C@H](O)[C@H]2O)Oc2ccccc2N1O | -4.31% |  |
| CC1CCC2C(C(=O)O)=CC3C(O)C(C)(C)CC123 (centres undefined) | 4.71% |  |
| CC1=C(C)C(=O)OC(C(C)(O)C2CCC3C4CC=C5CC(OC6OC(COC7OC(CO)C(O)C(O)C7O)C(O)C(O)C6O)CC(O)C5(C)C4CCC32C)C1 (centres undefined) | -7.3% [at 17.3 µM] |  |
| CC(=O)OC[C@]1(O)[C@H]2[C@H](OC(=O)CC(C)C)OC=C(CO[C@@H]3O[C@H](CO)[C@@H](O)[C@H](O)[C@H]3O)[C@H]2C[C@@H]1O | -18.3% [at 17.3 µM] |  |
| CN[C@@H]1[C@@H](O)[C@@H](O[C@@H]2[C@@H](O)[C@H](O[C@H]3O[C@H](CN)[C@@H](O)[C@H](O)[C@H]3O)[C@@H](N)C[C@H]2NC(=O)[C@@H](O)CN)OC[C@]1(C)O | 2.3% |  |
| CC/C=C\C[C@H]1C(=O)C=C[C@@H]1CCCCCCCC(=O)O | -17.6% |  |
| CC1=CC2(O)/C=C/C(C)(O)CC(O)/C=C/C(=O)OC23C(=O)NC(CC(C)C)C3C1C (centres undefined) | -26.9% [at 17.3 µM] |  |
| COC(=O)C1C(CC(C)=O)C=CC(O)C12Oc1cc(C)cc(O)c1C2=O (centres undefined) | -19.6% |  |
| COC(=O)[C@@]1(O)C=CC[C@@H]2[C@@]3(C)C[C@@H](c4ccoc4)OC(=O)[C@H]3CC[C@]21C | -2.11% |  |
| CC[C@H](C)/C=C(C)/C=C/C(=O)Cc1cc(O)c(C)c(O)c1C=O | -24.1% |  |
| COC(=O)C1=CO[C@@H](O[C@@H]2O[C@H](CO[C@@H]3O[C@H](COC(=O)/C=C/c4ccc(O)cc4)[C@@H](O)[C@H](O)[C@H]3O)[C@@H](O)[C@H](O)[C@H]2O)[C@@H]2C(CO)=CC[C@H]12 | 4.24% [at 17.3 µM] |  |
| CC[C@H](/C=C/[C@@H](C)[C@H]1CC[C@H]2[C@@H]3CC=C4C[C@@H](O)CC[C@]4(C)[C@H]3CC[C@]12C)C(C)C |  | inactive [at 4.96 µM] |
| C/C=C/C1=CC2=CC(=O)C(C)(O)C(OC(=O)c3c(C)cc(O)cc3O)C2CO1 (centres undefined) | -21.5% |  |
